67 molecules from PubChem BioAssay AID1851 (National Center for Advancing Translational Sciences (NCATS), 2009) can be followed below.

The structures appear in SMILES notation. Hit rate of the full screen: of about 16,000 compounds, about 5,100 (32%) were called active. Another 25% or so got no clear call; they are omitted. The call rests on the fitted dose curve; in most records, active means well fitted curve in the direction sought with a large enough effect; inconclusive means small, poorly fitted or top-dose-only effect, or effect the other way; inactive means no such curve, though single readings can be large or run the other way. The list shows a part of the results.
On the % scale 0 is the no-effect control and ±100 the full control effect.

Sequence of Cytochrome P450 3A4 (Homo sapiens) (P08684 whole entry, looked up): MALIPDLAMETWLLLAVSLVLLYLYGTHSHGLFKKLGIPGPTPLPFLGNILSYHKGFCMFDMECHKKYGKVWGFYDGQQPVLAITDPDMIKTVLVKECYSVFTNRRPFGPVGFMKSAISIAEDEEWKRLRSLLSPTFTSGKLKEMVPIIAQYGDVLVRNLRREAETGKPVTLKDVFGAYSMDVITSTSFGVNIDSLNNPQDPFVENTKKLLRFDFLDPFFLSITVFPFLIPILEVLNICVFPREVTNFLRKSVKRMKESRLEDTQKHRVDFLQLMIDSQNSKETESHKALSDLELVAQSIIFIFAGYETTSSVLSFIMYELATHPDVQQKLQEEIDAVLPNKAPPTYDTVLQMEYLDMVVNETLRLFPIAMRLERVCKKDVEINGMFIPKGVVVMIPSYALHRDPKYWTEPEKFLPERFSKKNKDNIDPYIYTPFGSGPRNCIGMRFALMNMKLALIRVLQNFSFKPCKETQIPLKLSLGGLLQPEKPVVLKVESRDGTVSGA

The assay concerns the target Cytochrome P450 3A4 (Homo sapiens) (UniProt P08684). The assay is described as follows: Cytochrome panel assay with activity outcomes. As to conditions: recombinant CYP, pro-luciferin dealkylation, luminescence, p450-cyp3a4; series mostly up to 57.1 µM; activity, negative = inhibition: at the top concentration. Here is the method: The P450 gene superfamily is involved in the metabolism and clearance of xenobiotics. This assay used various human CYP P450 isozymes to measure the dealkylation of various pro-luciferin substrates to luciferin. The luciferin is then measured by luminescence after the addition of a luciferase detection reagent. Pro-luciferin substrate concentration in the assay was equal to its KM for its CYP P450 isozyme. Inhibitors and some substrates limit the production of luciferin, and decrease measured luminescence.
NCGC Assay Protocol Summary:
1, Reagent, 2 uL, Isozyme and Pro-Luciferin
2, Library compounds, 23 nl, 40 uM to 0.24 nM dilution series
3, Controls, 23 nl, Isozyme specific inhibitor
4, Reagent, 2 uL, NADPH regeneration solution
5, Incubation time, 60 min, Isozyme specific temperature
6, Reagent, 4ul, Detection reagent
7, Incubation time, 20 min, Isozyme specific temperature
8, Detection, 1 sec, ViewLux luminescent read
The luciferase-based P450-GloTM Screening Systems were obtained from Promega (Madison, WI) for CYP 1A2 (V9770), CYP 2C9 (V9790), CYP2 C19 (V9880), CYP 2D6 (V9890), and CYP 3A4 Luciferin-PPXE (V9910) and were adapted for 1,536-well microplates and an automated protocol. The control compounds furafylline for 1A2 (F124), sulfaphenazole for CYP 2C9 (S0758), ketoconazole for CYP 2C19 (K1003), quinidine for 2D6 (Q3625), and ketoconazole for 3A4 (K1003) were purchased from Sigma Aldrich (St. Louis, MO). Recombinant P450 enzymes were obtained from baculovirus constructs expressed in insect cells (BD/Gentest).
Medium-binding white solid Kalypsys plates used. Mixtures kept on ice. 1A2: 10 nM 1A2, 100 uM Luc-ME, 100 mM KPO4; 2C9: 10 nM 2C9, 100 uM Luc-H, 25 mM KPO4; 2C19: 5 nM 2C19, 10 uM Luc-H EGE, 50 mM KPO4; 2D6: 5 nM 2D6, 30 uM Luc-ME EGE, 100 mM KPO4; 3A4: 10 nM, 25 uM Luc-PPXE. All amounts are reflected in their final concentration, working concentration is 2x.
NADPH regeneration solution: 1.3 mM NADP+, 3.3 mM glucose-6-phosphate, 3.3 mM MgCl2, 0.4 U/mL glucose-6-phosphate dehydrogenase for all isozymes, 200 mM KPO4 for 3A4. Mixture prepared at RT but kept on ice during automated run.
RT incubation in auxilliary plate hotel for 1A2, 2D6, and 3A4; 37C for 2C9 and 2C19.
Keywords: P450, CYP1A2, CYP2C19, CYP2C9, CYP2D6, CYP3A4, Luciferase, MLSMR, MLSCN, NIH Roadmap, qHTS, NCGC
`C[C@@H](C(=O)NCc1ccccn1)[C@H]1C[C@]1(C)[C@H](NC(=O)OCc1ccccc1)c1ccccc1`: the concentration at half-maximal activity (AC50) (as a rule, the midpoint of the concentration-response curve, whichever way the signal moves) is 5.01 µM (active). Take `O=C(COc1ccccc1-c1ccccc1)N/N=C/c1cccc2ccccc12`: the activity, negative = inhibition is 1.08% [at 2.29 µM] (inactive). As for `Cc1ccccc1-c1cc(C(=O)Nc2nc3c(s2)CCCC3)c2ccccc2n1`, the concentration at half-maximal activity (AC50) is 3.16 µM (active).

Take `O=C1NC(O)=NC1(c1ccccc1)c1ccccc1`: the “activity, negative = inhibition” value was -18.7% (inactive). `CN[C@@H](c1ccncc1)[C@@H](NC)c1ccncc1`: the AC50 was 5.01 µM (active). For the molecule `OCCNc1nc(SCc2ccccc2)nc2sc3c(c12)CCC3`, the activity, negative = inhibition is -25% [at 11.4 µM] (inactive). With `Oc1ccccc1CNCc1ccccc1O`, the activity, negative = inhibition is -7.01% [at 11.4 µM] (inactive). `CN1CCN(C(=O)c2ccc(COc3ccc(C(C)(C)C)cc3)o2)CC1`: the activity, negative = inhibition was -9.09% [at 2.29 µM] (inactive). The same measure, in the same setting: with `O=S(=O)(c1ccccc1)N1CCC2(CC1)CN(Cc1ccccc1)C2` the figure was 11.6% (inactive). As for `CC(C)c1ccc(Cn2ccc3c4c(N)nc(NC5CC5)nc4ccc32)cc1`, the half-maximal activity concentration (AC50) was 6.31 µM (active). For `Cc1cccc(CNc2cc(-c3cccc(C#N)c3)ncn2)c1`, the AC50 was 7.94 µM (active).

`N=C(N)SCc1nc2ccccc2c(=O)n1-c1ccccc1Cl`: the “activity, negative = inhibition” value is -15.4% [at 2.29 µM] (inactive).

Turning to `CCc1nnc(NC(=O)C2Cc3ccccc3CN2S(=O)(=O)c2ccc(C)cc2)s1` (configuration not stated), the AC50 was 6.31 µM (active). Same read-out and setting: under `Cc1ccc(C)c(Cn2c(C(=O)OC(C)C)cc3c2ccn3C)c1` stands 7.94 µM (active). Regarding `Cn1cc(-c2nnc(-c3ccccc3)o2)c2ccccc21`, the AC50 was 14.1 µM (active). For `CN1CCN(CCCNC(=O)C2CCN(c3nnc(-n4cccc4)s3)CC2)CC1`, the “activity, negative = inhibition” value was -16% (inactive).

As to `COc1ccc2[nH]cc(CCNc3nc(-c4ccoc4)nc4ccccc34)c2c1`, the half-maximal activity concentration (AC50) is 3.16 µM (active). Turning to `CSc1nncc(-c2ccc(F)c(F)c2)n1`, the “activity, negative = inhibition” value is 13.4% (inactive). Take `C[C@H]1C2=C3C(CC[C@H]4C(OCc5ccc(F)cc5C(F)(F)F)OC[C@](C)([C@@H]34)N(C(=O)OC(C)(C)C)C2)C2COC(=O)OCC21` (some centres not stated): the half-maximal activity concentration (AC50) was 20 µM (active).

With `COc1ccc(C(=O)NNC(=O)CSc2nnc(COc3ccc4ccccc4c3)n2C)cc1`, the AC50 is 0.501 µM (active).

On to `CCOc1ccc(NC(=O)Cn2nnc(C(=O)NCc3ccccc3OC)c2N)cc1`, for which the AC50 is 11.2 µM (active).

For the molecule `C=CCOC(=O)C1=C(C)NC(SCC(=O)OCC)=C(C#N)C1c1ccc(C)cc1` (configuration not stated), the AC50 is 2.24 µM (active). Turning to `O=C1COC(c2ccccc2O)=NN1CCCN1CCCC1`, the activity, negative = inhibition was -10.8% [at 11.4 µM] (inactive).

For `c1ccc2c(CSCc3cccc4ccccc34)cccc2c1`, the activity, negative = inhibition is -3.97% [at 11.4 µM] (inactive). On to `Nc1nc(Br)c2c(F)cccc2c1-c1ccc(Cl)cc1`, for which the concentration at half-maximal activity (AC50) was 20 µM (active). Still for that read-out and setting: with `O=C(CNC(=O)c1cccs1)NCC(=O)OCc1ccc(Cl)cc1` the figure was 25.1 µM (active); with `COc1ccc(N(CC(=O)N/N=C/c2cccs2)S(=O)(=O)c2ccc(OC)c(OC)c2)cc1`, 1.12 µM (active). For `O=S(=O)(NCc1cn2ccsc2n1)c1ccc(Oc2ccccc2)cc1`, the concentration at half-maximal activity (AC50) is 11.2 µM (active). With `COc1ccc(C(C(=O)NC2CCCCC2)N(C(=O)c2sc(C)nc2C)c2ccc(C(C)=O)cc2)cc1` (configuration not stated), the concentration at half-maximal activity (AC50) is 25.1 µM (active).

As for `CCC1CC2CC(NC(C)=O)C1C2` (configuration not stated), the activity, negative = inhibition was 0.468% [at 2.29 µM] (inactive).

Regarding `O=C1[C@H]2[C@H]3[C@H](O)[C@H](O)C/C(=N/OC[C@@H](O)COCc4ccco4)[C@@H]3CC[C@@H]2C(=O)N1Cc1ccc2c(c1)OCO2`, the concentration at half-maximal activity (AC50) was 3.16 µM (active).

For the molecule `COc1cc(OC)cc(C(=O)NC(=S)NCCc2ccccc2)c1`, the concentration at half-maximal activity (AC50) is 3.98 µM (active). With `CC1CCN(C(NC(=O)c2ccco2)C(=O)c2ccccc2)CC1` (configuration not stated), the “activity, negative = inhibition” value is -24.8% (inactive). In the case of `Cc1ccc(S(=O)(=O)N[C@H]2COC(=O)C/C=C\[C@@H](C)[C@H](NS(=O)(=O)c3ccc(C)cc3)COC(=O)[C@H](C)NC(=O)C/C=C\[C@H]2C)cc1`, the activity, negative = inhibition was -35.2% [at 11.4 µM] (inactive). Turning to `O=C(/C=C\c1ccc(O)c(O)c1)O[C@@H](Cc1ccc(O)c(O)c1)C(=O)O`, the “activity, negative = inhibition” value was -7.45% (inactive).

Consider `COCCNc1ncnc2ccc(-c3ccoc3)cc12`, for which the “activity, negative = inhibition” value is -6.63% (inactive).

With `COc1ccccc1-c1nccc(NCc2cccnc2)n1`, the half-maximal activity concentration (AC50) is 2.51 µM (active). Regarding `CSc1nc(-c2ccc(C)cc2)[nH]c1S(=O)(=O)c1ccccc1`, the AC50 was 28.2 µM (active). With `O=C1CC[C@](CCc2nc3ccccc3[nH]2)(c2ccccc2)C(=O)N1`, the activity, negative = inhibition was -26.9% [at 11.4 µM] (inactive). Still for that read-out and setting: with `Cc1ccc(Sc2cc(Cl)nc(N)n2)cc1` the figure was -5.02% (inactive). As for `CCC(=O)Nc1ccc(C(=O)NNC(=O)c2cccs2)cc1`, the “activity, negative = inhibition” value is -7.4% (inactive).

Consider `Cn1cccc1C(=O)N1CCC[C@@]2(CCN(c3ccncc3)C2)C1`, for which the AC50 is 1 µM (active). Take `O=C1C[C@@H](O)[C@@H](O)[C@@H]2[C@H]3C(=O)N(c4ccc(F)cc4F)C(=O)[C@@H]3CC[C@@H]12`: the activity, negative = inhibition was -8.71% [at 11.4 µM] (inactive). For the molecule `CSc1nc(C)c(CCOC(=O)c2cccc(C)c2)c(=O)[nH]1`, the “activity, negative = inhibition” value was -7.19% (inactive). In the case of `O=C1OC2CC3CC1CC(O)(C3)C2` (configuration not stated), the “activity, negative = inhibition” value was 30% (inactive). As to `Nc1ncnc2c1ncn2[C@@H]1CCCO1`, the “activity, negative = inhibition” value is -2.95% (inactive). On the same count and under the same terms, under `Nc1nc(-c2ccccc2)c(-c2ccccc2)s1` stands -8.94% [at 2.29 µM] (inactive); under `N=C(N)SCCc1ccncc1`, 4.88% [at 11.4 µM] (inactive).

As to `O=S(=O)(c1ccc(Cl)s1)N1CCc2ccccc2C1`, the “activity, negative = inhibition” value is 17.9% (inactive). Still for that read-out and setting: with `OC[C@@H]1O[C@@H](n2cnc3c(NC4CCCCC4)ncnc32)[C@@H](O)[C@H]1O` the figure was -10.8% (inactive); with `CC(C)NC(=O)N1CC[C@@]2(CCCN(S(C)(=O)=O)C2)C1`, -7.99% (inactive); with `CCc1cccc2c(C=C(C#N)C#N)cn(CC(=O)N3CCCCC3)c12`, -27.8% (inactive). `CCNc1ncc2nc(-c3cccs3)c(=O)n(Cc3ccc(F)cc3)c2n1`: the half-maximal activity concentration (AC50) was 15.8 µM (active).

For the molecule `c1ccc(-c2n[nH]c(-c3ccccc3)c2-c2nc3ccccc3[nH]2)cc1`, the half-maximal activity concentration (AC50) was 2.24 µM (active). As to `Cc1nn(S(=O)(=O)c2cccs2)c(C)c1Sc1ccc([N+](=O)[O-])cc1`, the AC50 was 2.82 µM (active). Consider `O=c1c(-c2ccccc2)nc2cnc(Oc3cccc(Cl)c3)nc2n1C1CC1`, for which the “activity, negative = inhibition” value is 6.74% (inactive). In the case of `CSc1nc(Oc2ccc(=O)[nH]n2)nc(N(C)C)n1`, the “activity, negative = inhibition” value is -5.03% (inactive).

For the molecule `NCCSc1nc2ccccc2s1`, the concentration at half-maximal activity (AC50) was 3.16 µM (active). On to `CN(C)S(=O)(=O)c1cc([N+](=O)[O-])ccc1N1CCCCCC1`, for which the concentration at half-maximal activity (AC50) was 12.6 µM (active). Turning to `CC(CO)(CO)N=Cc1cc(I)cc(I)c1O`, the activity, negative = inhibition was -15.2% [at 11.4 µM] (inactive). Still for that read-out and setting: under `COc1ccc(/C=C(\C#N)C(=O)NCC2CCCO2)cc1OC` (configuration not stated) stands 13.9% (inactive). For the molecule `Cc1cccc(NC(=O)c2onc3c2CCCC3)c1C`, the “activity, negative = inhibition” value is -26.3% (inactive). On to `Cc1noc(COc2ccc(OCc3nc(C)no3)cc2)n1`, for which the “activity, negative = inhibition” value is -5.47% (inactive). Take `O=c1cc(-c2ccccc2)[nH]n1-c1ccc([N+](=O)[O-])cc1`: the concentration at half-maximal activity (AC50) was 14.1 µM (active). In the case of `CCN1CCN(Cc2ccc(NC(=O)Nc3cccs3)cc2)CC1`, the “activity, negative = inhibition” value was -16.6% (inactive).

Consider `Cc1c(/N=C/c2ccco2)n(Cc2ccccc2)c2ccccc12`, for which the concentration at half-maximal activity (AC50) is 7.08 µM (active). For the molecule `COc1ccc(CCNC(=O)c2nnn(CC(=O)Nc3ccccc3C)c2N)cc1OC`, the AC50 is 12.6 µM (active).
